From PubChem BioAssay (Tox21) come the findings set out here.

The nature of assay [1]: qHTS assay to test for compound auto fluorescence at 535 nm (green) in HEK293 cells (AID 720680). (In general: qHTS replaces the single test concentration by a dilution series.)
Assay [2] is described as follows: qHTS assay to test for compound auto fluorescence at 460 nm (blue) in HEK293 cell free culture (AID 720681). The gist of the method: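 Compounds were added to cell-free DMEM with 10% FBS and fluorescence read directly. The blue channel used 405 nm excitation and 460 nm emission, with triamterene as the reference fluorophore.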
Assay [3] is described as follows: qHTS assay to test for compound auto fluorescence at 535 nm (green) in HEK293 cell free culture (AID 720682). In a few lines:
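Read-out: 485/535 nm fluorescence intensity, calibrated against fluorescein. Medium only (DMEM + 10% FBS, no cells); test compound or DMSO vehicle added by pintool before plate reading.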

A short description of assay [4]: qHTS assay to test for compound auto fluorescence at 590 nm (red) in HEK293 cell free culture (AID 720683). In a few lines:
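Cell-free wells of DMEM with 10% FBS received compound, and intrinsic fluorescence was read at excitation/emission 540/590 nm. Values expressed as equivalence to Rose Bengal sodium.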

Assay [5] is described as follows: qHTS assay to test for compound auto fluorescence at 590 nm (red) in HepG2 cell free culture (AID 720684). The gist of the method: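 Compounds are added to culture medium (MEM, 10% FBS) lacking cells, then fluorescence is read at excitation 540 nm, emission 590 nm, with Rose Bengal sodium as the equivalency standard.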
Assay [6] can be described thus: qHTS assay to test for compound auto fluorescence at 460 nm (blue) in HepG2 cell free culture (AID 720685). In a few lines:
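Compound (23 nL) or DMSO pinned into cell-free MEM with 10% FBS; blue fluorescence read at 405/460 nm excitation/emission, expressed as auto-fluorescence equivalency to triamterene.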

Assay [7] is described as follows: qHTS assay to test for compound auto fluorescence at 535 nm (green) in HepG2 cell free culture (AID 720686).
A short description of assay [8]: qHTS assay to test for compound auto fluorescence at 460 nm (blue) in HepG2 cells (AID 720687). The gist of the method: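 HepG2 cells in MEM with 10% FBS, attached overnight at 37 C, were exposed to compound or DMSO for 1 hr at 37 C, 5% CO2. Blue fluorescence was read at 405/460 nm, with triamterene as reference fluorophore.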
The target in assay [9] is Glucocorticoid receptor (Homo sapiens) (UniProt P04150). As to the kind of experiment: qHTS assay to identify small molecule agonists of the glucocorticoid receptor (GR) signaling pathway (AID 720691; active means well fitted activation curve with a large enough effect in the signal ratio in the repeat runs, not every such curve was filed as active; inconclusive means weak or mixed curves, or effect the other way; inactive means no such curve, though single readings can be large or run the other way; the % refers to the signal ratio; further: potency means the concentration at half of the fitted maximal effect). The settings on record: GR-bla HeLa, beta-lactamase reporter ratio, 18 h; activation: at 62.4 µM (top of the series). The gist of the method: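 Beta-lactamase reporter activity, read as fluorescence intensity, was measured in GR-bla HeLa cells exposed to compounds for 18 h at 37 C and then loaded with LiveBLAzer B/G FRET substrate for 2 h at room temperature.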
Chain of Glucocorticoid receptor (Homo sapiens) (P04150 whole entry, looked up): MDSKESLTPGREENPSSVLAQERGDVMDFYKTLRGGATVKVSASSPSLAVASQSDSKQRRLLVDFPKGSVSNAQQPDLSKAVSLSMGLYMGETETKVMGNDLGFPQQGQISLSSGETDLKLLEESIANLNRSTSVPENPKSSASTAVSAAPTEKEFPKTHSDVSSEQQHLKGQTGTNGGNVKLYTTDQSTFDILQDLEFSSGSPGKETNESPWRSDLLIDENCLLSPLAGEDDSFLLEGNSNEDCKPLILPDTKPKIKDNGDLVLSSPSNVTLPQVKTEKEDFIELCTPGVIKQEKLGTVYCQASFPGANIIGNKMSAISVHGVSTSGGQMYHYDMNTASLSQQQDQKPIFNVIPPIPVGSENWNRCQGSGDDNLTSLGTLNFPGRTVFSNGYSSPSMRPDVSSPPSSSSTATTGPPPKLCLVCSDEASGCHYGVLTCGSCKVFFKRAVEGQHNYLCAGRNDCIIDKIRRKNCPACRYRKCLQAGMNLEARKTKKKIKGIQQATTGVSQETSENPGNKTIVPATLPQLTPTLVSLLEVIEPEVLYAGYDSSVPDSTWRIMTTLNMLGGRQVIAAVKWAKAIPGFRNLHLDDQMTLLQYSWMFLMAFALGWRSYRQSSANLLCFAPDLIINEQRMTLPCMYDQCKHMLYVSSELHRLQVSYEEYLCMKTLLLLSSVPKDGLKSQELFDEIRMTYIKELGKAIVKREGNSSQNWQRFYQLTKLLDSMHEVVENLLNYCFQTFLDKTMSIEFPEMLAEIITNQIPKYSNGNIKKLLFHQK

Assay [10] has the same target. The assay can be described thus: qHTS assay to identify small molecule antagonists of the glucocorticoid receptor (GR) signaling pathway (AID 720692; active means well fitted inhibition curve with a large enough effect in the signal ratio in the repeat runs, not every such curve was filed as active; inconclusive means weak or mixed curves, or effect the other way; inactive means no such curve, though single readings can be large or run the other way; the % refers to the signal ratio; further: potency means the concentration at half of the fitted maximal effect). In a few lines: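 Fluorescence from cleaved LiveBLAzer B/G FRET substrate reports GRE-driven beta-lactamase in HeLa cells; compounds are tested against 5 nM dexamethasone (final) over 18 h at 37 C, substrate incubation 2 h at room temperature.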

Assay [11] is described as follows: qHTS assay to identify small molecule antagonists of the glucocorticoid receptor (GR) signaling pathway - cell viability counter screen (AID 720693). Further: nearly all actives have a fitted effect of over 55% in size.
Assay [12] is described as follows: qHTS assay for identifying genotoxic compounds that show differential cytotoxicity against isogenic chicken DT40 cell lines with known DNA damage response pathways - Rev3 mutant cell line (AID 743014). Further: nearly all actives have a fitted effect of over 55% in size. Further: potency means the concentration at half of the fitted maximal effect.
The nature of assay [13]: qHTS assay to identify small molecule antagonists of the androgen receptor (AR) signaling pathway - cell viability counter screen (AID 743033; further: nearly all actives have a fitted effect of over 45% in size).
Assay [14] deals with Androgen receptor (Homo sapiens) (UniProt P10275). The assay can be described thus: qHTS assay to identify small molecule agonists of the androgen receptor (AR) signaling pathway using the MDA cell line (AID 743040; further: nearly all actives have a fitted effect of over 20% in size). The gist of the method:
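Human breast carcinoma MDA-kb2 reporter cells (MMTV-luc, AR/GR elements) were treated for 16 h at 37C in 0% CO2 following a 5 h settling period. Signal was quantified by ONE-Glo luminescence.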

Assay [15] in a line: qHTS assay to identify small molecule antagonists of the androgen receptor (AR) signaling pathway using the MDA cell line - cell viability counter screen (AID 743041; further: nearly all actives have a fitted effect of over 45% in size). In a few lines: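 Same-well cytotoxicity was assessed by CellTiter-Fluor in MDA-kb2 AR-luc cells after 16 h of compound treatment under R1881 agonism.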
The target of assay [16] is Androgen receptor (Homo sapiens) (UniProt P10275). The assay can be described thus: qHTS assay to identify small molecule antagonists of the androgen receptor (AR) signaling pathway using the MDA cell line (AID 743042; further: nearly all actives have a fitted effect of over 55% in size). In a few lines:
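MDA-kb2 breast carcinoma cells carrying MMTV-luciferase (AR/GR responsive) were co-treated with compounds and the agonist R1881 for 16 h at 37C. Inhibition read as ONE-Glo luminescence; CellTiter-Fluor fluorescence measured in parallel for cytotoxicity.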

The nature of assay [17]: qHTS assay for identifying genotoxic compounds that show differential cytotoxicity against isogenic chicken DT40 cell lines with known DNA damage response pathways - Rad54/Ku70 mutant cell line (AID 743015). Further: nearly all actives have a fitted effect of over 60% in size. Further: potency means the concentration at half of the fitted maximal effect.
Assay [18] in a line: qHTS assay for identifying genotoxic compounds that show differential cytotoxicity against isogenic chicken DT40 cell lines with known DNA damage response pathways - wild type cell line (AID 743012). Further: nearly all actives have a fitted effect of over 60% in size. Further: potency means the concentration at half of the fitted maximal effect. The gist of the method: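 Quantitative HTS on parental DT40 cells: 40 h compound treatment at 37 C/5% CO2, with viability then determined by CellTiter-Glo luminescence. Values serve as the DNA repair-proficient reference for differential cytotoxicity.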

Assay [19] addresses Androgen receptor (Homo sapiens) (UniProt P10275). The assay can be described thus: qHTS assay to identify small molecule antagonists of the androgen receptor (AR) signaling pathway (AID 743035; active means well fitted inhibition curve with a large enough effect in the signal ratio in the repeat runs, not every such curve was filed as active; inconclusive means weak or mixed curves, or effect the other way; inactive means no such curve, though single readings can be large or run the other way; the % refers to the signal ratio). The gist of the method: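 Cell line: GeneBLAzer AR-UAS-bla GripTite (HEK293). Stimulus: R1881 added after compound. Exposure: 16 h, 37C, 5% CO2. Readout: LiveBLAzer B/G FRET fluorescence after 2 h at room temperature.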

For assay [20] the target is unchanged. The assay can be described thus: qHTS assay to identify small molecule agonists of the androgen receptor (AR) signaling pathway (AID 743036; active means well fitted activation curve with a large enough effect in the signal ratio in the repeat runs, with a control signal flat, not every such curve was filed as active; inconclusive means weak or mixed curves, or effect the other way; inactive means no such curve, though single readings can be large or run the other way; the % refers to the signal ratio). The gist of the method: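 HEK293 cells stably carrying a UAS-driven beta-lactamase reporter (GeneBLAzer AR-UAS-bla-GripTite) were plated at 2,000 cells/well, rested 4 h at 37C, then exposed to compounds in DMSO for 16 h. LiveBLAzer B/G FRET substrate was added for 2 h at room temperature; fluorescence read.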

Molecules are shown by their SMILES. Active and inactive are the calls of the source. Unless noted, the call rests on the fitted dose curve; in most records, active means well fitted curve in the direction sought with a large enough effect in the repeat runs; inconclusive means weak or mixed curves; inactive means no such curve, though single readings can be large; an effect the other way counts as inactive or inconclusive.

Chain of Androgen receptor (Homo sapiens) (P10275 whole entry, looked up): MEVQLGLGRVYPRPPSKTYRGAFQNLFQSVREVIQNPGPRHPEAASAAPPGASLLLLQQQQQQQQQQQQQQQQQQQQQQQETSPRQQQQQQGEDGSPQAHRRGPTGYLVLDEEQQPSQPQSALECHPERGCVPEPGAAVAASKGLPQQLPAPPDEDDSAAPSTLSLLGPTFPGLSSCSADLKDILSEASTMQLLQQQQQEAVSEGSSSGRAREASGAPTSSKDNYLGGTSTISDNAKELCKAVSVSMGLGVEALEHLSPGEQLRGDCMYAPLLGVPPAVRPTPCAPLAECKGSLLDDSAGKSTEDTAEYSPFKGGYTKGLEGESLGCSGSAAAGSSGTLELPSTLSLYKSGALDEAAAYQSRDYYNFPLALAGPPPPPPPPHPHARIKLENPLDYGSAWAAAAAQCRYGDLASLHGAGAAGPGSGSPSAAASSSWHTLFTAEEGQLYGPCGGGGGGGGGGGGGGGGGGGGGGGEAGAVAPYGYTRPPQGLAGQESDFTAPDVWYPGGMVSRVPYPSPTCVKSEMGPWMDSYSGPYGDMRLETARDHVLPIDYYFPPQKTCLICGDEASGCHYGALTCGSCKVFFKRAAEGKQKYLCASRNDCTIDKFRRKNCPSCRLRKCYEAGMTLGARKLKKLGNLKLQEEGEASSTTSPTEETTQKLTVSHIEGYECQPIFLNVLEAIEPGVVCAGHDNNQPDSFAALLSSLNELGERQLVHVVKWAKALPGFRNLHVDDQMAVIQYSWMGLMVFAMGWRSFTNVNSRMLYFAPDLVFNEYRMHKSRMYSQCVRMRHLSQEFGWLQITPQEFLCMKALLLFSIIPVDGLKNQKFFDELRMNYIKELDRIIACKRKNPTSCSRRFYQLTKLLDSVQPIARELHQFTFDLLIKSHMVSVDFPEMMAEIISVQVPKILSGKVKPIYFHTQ

Turning to `Cc1cc(Nc2ccccc2C(=O)O)ccc1Cl`, the Potency entry in assay [1], in assay [2], in assay [3], in assay [4], in assay [5] and in [7] was “inactive” throughout. Moreover, the Potency result in assay [9], in assay [10], in assay [11], in assay [13], in assay [14] and in assay [15] was “inactive” each time. Further, in assay [16], the Potency entry is “inactive”. Moreover, the call in assay [6] and in assay [8] was inactive. The Potency in [12] is 29.8 µM (active).
`O=S(=O)(O)Oc1ccc(C(c2ccc(OS(=O)(=O)O)cc2)c2ccccn2)cc1`: the Potency entry in [1], in assay [2], in [3], in assay [4], in assay [5] and in assay [7] was “inactive” each time. In addition, the Potency entry in assay [9], in assay [10], in [11], in assay [12], in assay [17] and in [13] was “inactive” each time. In [15], the Potency entry is “inactive”. Also, the call in assay [6] and in assay [8] was inactive.
For `C#C[C@]1(O)CC[C@H]2[C@@H]3CCC4=CC(=O)CC[C@@H]4[C@H]3C(=C)C[C@@]21CC`, the Potency entry in [1], in assay [2], in [3], in [4], in assay [5] and in [7] was “inactive” throughout. The Potency entry in assay [9], in [11], in assay [13] and in assay [15] was “inactive” each time. In addition, the outcome in [6] and in assay [8] was inactive. Also, the results for the Potency in assay [10] and in assay [18] were 379 nM (active) and 29.8 µM (active), respectively.
On to `CCCN(CC)C(CC)C(=O)Nc1c(C)cccc1C` (configuration not stated), for which the Potency entry in [1], in assay [2], in [3], in assay [4], in assay [5] and in assay [7] was “inactive” in each case. Further, the Potency entry in [9], in assay [10], in assay [11], in [17], in assay [13] and in assay [15] was “inactive” throughout. Also, the compound was called inactive in [6] and in assay [8].
As for `CCCCCCCCCCCCCCCCCCOP(=O)([O-])OC1CC[N+](C)(C)CC1`, the Potency result in assay [1], in assay [2], in assay [3], in assay [4], in assay [5] and in [7] was “inactive” each time. The Potency entry in assay [9], in [10], in assay [11], in assay [12], in assay [13] and in assay [15] was “inactive” throughout. The compound was called inactive in [6] and in [8]. The Potency in assay [17] was 14.6 µM (active).
On to `CC(C)(CO)[C@@H](O)C(=O)NCCCC(=O)O`, for which the Potency entry in assay [1], in assay [2], in assay [3], in assay [4], in [5] and in [7] was “inactive” throughout. Moreover, the Potency entry in assay [9], in [10], in [11], in [17], in assay [13] and in [19] was “inactive” each time. The Potency entry in assay [20], in assay [14], in assay [15] and in [16] was “inactive” each time. For the same compound, the compound was classed as inactive in [6] and in assay [8].
As to `CCCCCCCCCCCCCCCC(=O)OC[C@@H](COP(=O)([O-])OCC[N+](C)(C)C)OC(=O)CCCCCCCCCCCCCCC`, the Potency entry in assay [1], in assay [2], in [3], in assay [4], in assay [5] and in assay [7] was “inactive” throughout. The Potency entry in assay [9], in [10], in assay [18], in [17], in assay [13] and in [19] was “inactive” each time. In addition, the Potency entry in [20], in assay [14] and in assay [16] was “inactive” each time. In addition, the result in assay [6] and in assay [8] was inactive.
For `Clc1cc(Cl)c(OCC#CI)cc1Cl`, the Potency entry in assay [1], in [2], in assay [3], in [4], in assay [5] and in assay [7] was “inactive” throughout. The Potency entry in assay [11] is “inactive”. Further, the outcome in assay [6] and in assay [8] was inactive. In addition, the Potency in assay [9] is 26.8 µM [inconclusive] (active); in assay [18], 1.68 µM (active); in [12] it was 2.98 µM (active); in assay [17], 2.66 µM (active).
